# Shown are actives, neighbours in structure and some others; about 12% of the full set was active somewhere.
# Sfp inh: Sfp phosphopantetheinyl transferase inhibition. Q9F4F7. Biochemical Sfp PPTase activity, qHTS. Potency, µM, without a hit: largest response in the series, negative = inhibition, most hits filed as inhibitors. actives 3.5% (n = 310,000). AID 1490;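 also: the enzyme is Sfp with the accession as filed and its product quenches rhodamine fluorescence; 0% = enzyme reaction without inhibitor and -100% = no enzyme wells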
#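 Buffer: 50 mM Hepes-Na pH 7.6, 10 mM MgCl2, 0.01% Nonidet P-40, 0.01% BSA. Enzyme 15 nM, pre-exposed to compound 15 min; substrates then added and fluorescence change tracked over 30 min.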
# G9a inh: blocks human histone lysine methyltransferase G9a | G9a H3K9 monomethylation, AlphaScreen, 2 h | Q96KQ7 | actives 8.8% (n = 350,000) | AID 504332 | Potency, µM (titrated, usually from 102 µM), for the others: top-dose activity, negative = inhibition, hits mostly inhibitors; also: % is scaled to controls: 0 for no effect and ±100 for the full control effect; nearly all actives have a fitted effect of over 75% in size
# Target sequence (Q96KQ7 913-1193 limits assumed): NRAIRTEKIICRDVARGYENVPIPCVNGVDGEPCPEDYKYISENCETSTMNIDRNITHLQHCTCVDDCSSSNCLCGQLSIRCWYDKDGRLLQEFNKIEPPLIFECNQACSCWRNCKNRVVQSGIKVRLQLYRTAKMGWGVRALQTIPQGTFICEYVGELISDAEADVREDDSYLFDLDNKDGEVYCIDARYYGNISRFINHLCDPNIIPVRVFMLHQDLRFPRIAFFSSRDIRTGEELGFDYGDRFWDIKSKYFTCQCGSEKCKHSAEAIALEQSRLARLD
#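 Methyltransferase reactions run at room temperature for 2 h (20 nM enzyme, 500 nM biotin-H3K9 peptide, 20 uM SAM) after a 15 min compound preincubation; product detected by AlphaScreen beads and anti-H3K9me1 antibody.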
# HP1b binding inh: inhibitors of HP1-beta chromodomain binding to methylated histone tails; P83916; AlphaScreen HP1-beta / biotin-H3K9me3 peptide binding; Potency, µM (titrated, usually from 114 µM), for the others: at the top dose activity change, negative = inhibition, actives largely listed as inhibitors; actives 0.56% (n = 390,000); AID 540317; also: nearly all actives have a fitted effect of over 70% in size
# Target sequence (P83916 whole entry, looked up): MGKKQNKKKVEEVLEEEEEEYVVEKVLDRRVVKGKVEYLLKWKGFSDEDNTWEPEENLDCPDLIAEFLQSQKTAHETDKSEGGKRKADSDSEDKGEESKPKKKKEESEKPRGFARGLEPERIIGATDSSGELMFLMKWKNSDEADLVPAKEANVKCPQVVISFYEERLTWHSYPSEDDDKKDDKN
#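 AlphaScreen: HP1-beta (50 nM) preformed 30 min with biotin-H3(1-18)K9me3 peptide (50 nM) in PBS pH 7.4, 0.01% Tween-20. Compound added for 30 min at RT, then streptavidin donor/nickel chelate acceptor beads (10 ug/mL) for 30 min.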
# BAZ2B inh: blocks human BAZ2B | actives 4.4% (n = 360,000) | Potency, µM (top dose mostly 114 µM), without a hit: top-dose activity change, negative = inhibition, actives largely listed as inhibitors | Q9UIF8 | AID 504333 | AlphaScreen BAZ2B-H3K14Ac peptide displacement; also: % is scaled to controls: 0 for no effect and ±100 for the full control effect; nearly all actives have a fitted effect of over 60% in size
#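 AlphaScreen displacement of biotin-H3(5-23)K14Ac peptide (50 nM final) from BAZ2B (50 nM final) in PBS pH 7.4, 0.01% Tween-20; complex preformed 30 min RT, then compounds (top 110 uM) 30 min RT, beads 20 min dark.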
# JMJD2A Tudor: blocks the human JMJD2A Tudor domain; AlphaScreen JMJD2A-Tudor / H3K4me3 peptide binding; Potency, µM (titrated, usually from 114 µM), without a hit: top-dose activity change, negative = inhibition, actives largely listed as inhibitors; actives 4.4% (n = 390,000); AID 504339; also: % is scaled to controls: 0 for no effect and ±100 for the full control effect; nearly all actives have a fitted effect of over 50% in size
# Numbers without * were called inactive; ? = inconclusive; / = no result shown; [ ] = dose if it differs, or a comment. Calls follow the shape of the dose curve; as a rule, active = well fitted curve in the direction sought with a large enough effect; inconclusive = small, poorly fitted or top-dose-only effect, or another doubt; inactive = no such curve, though single readings can be large; an effect the other way counts as inactive or inconclusive. Potency is read from the fitted curve at half-maximal effect.
SMILES,Sfp inh,G9a inh,HP1b binding inh,BAZ2B inh,JMJD2A Tudor
Cc1ccc(-c2nc(N=Nc3ccc(O)cc3)n[nH]2)cc1,5%,50µM*,-28%,?,?
COC(=O)c1ccc(CN2CCN(CC=C(C)C)C(CCO)C2)cc1 (stereo not given),14%,45µM*,41%,?,5%
Cc1cc(C)n2c(Nc3ccc4c(c3)OCCO4)c(-c3ccc(C)o3)nc2n1,32µM*,50µM*,0%,?,-35%
CN1C(=O)C(=O)/C(=C(/O)c2ccccc2)C1c1ccccc1 (stereo not given),11%,?,21%,-4%,-22%
COc1ccccc1-n1cnc2cc(NCc3ccco3)ccc21,0%,35µM*,-23%,-60%,?
c1cncc(CNc2nc(-c3cccnc3)nc3ccccc23)c1,13%,-7%,44%,-13%,-5%
Cc1nc2sccn2c(=O)c1S(=O)(=O)NC(C)c1ccccc1 (stereo not given),-4%,/,27%,-4%,-1%
O=C(CNS(=O)(=O)c1ccc(Br)s1)NCC1COc2ccccc2O1 (stereo not given),8%,-4%,17%,3%,1%
CC(C)c1ccc(/C=N\NC(=O)c2ccc(Cn3cccn3)o2)cc1,8%,-1%,12%,-20%,-8%
CCCCCCCCCCCCCCCCSCC(COC)COP(=O)([O-])OCC[N+](C)(C)C (stereo not given),-1%,/,/,/,/
CCOc1ccc2nc(NCCCNS(=O)(=O)c3ccc(C)cc3)c(C#N)cc2c1,4%,86%[59 µM],58%,10%,20%
CCn1c(C(=O)O)c(CC(=O)Nc2ccccc2OC)c2ccccc21,5%,11%,24%,-14%,-11%
CCCCNC1=CC(=O)C(=O)c2ccccc21,12%,-1%,0%,-37%,-20%
CCOC(=O)C1=C(C)N=c2s/c(=C\c3ccc(C(=O)O)cc3)c(=O)n2C1c1ccc(F)cc1 (stereo not given),?,79µM*,-10%,?,?
O=C(COc1ccccc1F)Nc1ccc(N2CCOCC2)cc1N1CCOCC1,/,?,28%,-9%,-11%
O=C(Cn1cc(Br)ccc1=O)Nc1ccc2c(c1)OCO2,/,-27%[12.7 µM],47%,-14%,-5%
N#C/C(=N/Nc1ccc([N+](=O)[O-])cc1)C(=N)N1CCCCC1,-15%,?,?,35µM*,56µM*
CC1=C(C(=O)Nc2ccc(C(=O)NCCCN3CCCCC3)cc2)SCCO1,14%,11%,46%,-18%,-26%
O=C(Nc1ccc(S(=O)(=O)Nc2ncccn2)cc1)c1ccco1,-6%,?,27%,-4%,-11%
COc1ccc(Br)cc1/C=N/NC(=O)CN1CCCCC1,6%,/,26%,2%,1%
COc1cc(-c2cc[n+](C)cc2)ccc1O,/,/,31%,/,-20%
Cc1ccc(NC(=O)CN(C)C(=O)c2ccc(Cl)nc2)cc1,30%,-5%,13%,0%,-11%
COC(=O)c1ccc(CSc2nnc(NCc3ccccc3)s2)o1,4%,50µM*,45%,2%,0%
Cc1noc(NS(=O)(=O)c2ccc(NC(=O)/C=C/c3ccc(C(C)C)cc3)cc2)c1C,12%,45µM*,-2%,?,-35%
COc1cccc(CNC(=O)COc2cccc3c2OC(C)(C)C3)c1,/,-40%,28%,-4%,-1%
SMILES,Sfp inh,G9a inh,HP1b binding inh,BAZ2B inh,JMJD2A Tudor
O=C(NCCc1ccc(F)cc1)C(=O)NCC(c1cccs1)S(=O)(=O)c1cccs1 (stereo not given),/,10%[59 µM],29%,-2%,-6%
O=C(NCc1ccncc1)c1cc2ccccc2nc1Cl,11%,45µM*,16%,-17%,-12%
CCc1ccccc1NC(=S)NCC1CCN(c2ccc(OC)cc2)C1 (stereo not given),-11%,?,13µM*,22µM*,35µM*
NC(=O)c1cc(N)ccc1N1CCCC1,-5%,?,-9%,-39%,?
N#CC1=C(N)N(c2ccc(Br)cc2)C2=C(C(=O)CCC2)C1c1cccnc1 (stereo not given),5.6µM*,11µM*,43%,-38%,-21%
CCOC(=O)C1CCN(C2=NC(=O)/C(=C/c3ccc(O)cc3)S2)CC1,?,40µM*,-23%,-21%,-5%
CC(=O)Oc1ccc(NC(=O)Cc2ccccc2)c(C(=O)O)c1,-7%,71µM*,47%,?,-6%

# High-throughput results from PubChem BioAssay.
